Screening data from PubChem BioAssay.
HTT promoter inh: HTT promoter inhibition. HEK293 HTT promoter firefly luciferase reporter, 24 h. Potency, µM (doses to about 57.5 µM), without a hit: at the highest dose activity change, negative = inhibition, usual class: inhibitors. 0.93% of 48,000 active. AID 1508623; further: potency means the concentration at half of the fitted maximal effect; nearly all actives have a fitted effect of over 50% in size
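Luminescence was read after Dual-Glo reagent and a 10 min room-temperature incubation. Values were normalized to vehicle (0% activity) and zero RLU (-100% activity). Reporter HEK293 cells had been exposed to compounds (up to 57.5 uM final) for 24 h.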
HTT-AS promoter: activators of huntingtin-antisense promoter activity; HEK293 HTT-AS promoter firefly luciferase reporter, 24 h; response scale: percent change from vehicle, -100% = no light; Potency, µM (highest dose often 57.5 µM), for inactives: top-dose activity change, positive = activation, hits mostly activators; 0.24% of 48,000 active; further: potency means the concentration at half of the fitted maximal effect; nearly all actives have a fitted effect of over 55% in size
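HEK293 luciferase promoter-reporter cells (2,500/well) plated 24 h, then compounds added at up to 57.5 uM final for 24 h at 37 °C. Firefly luminescence by Dual-Glo, normalized to vehicle (0%) and zero RLU (-100%).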
NTMT1 inh: blocks human N-terminal methyltransferase 1 activity | NTMT1 MTase-Glo SAH luminescence, purified enzyme | AID 1645870 | Q9BV86 | Potency, µM (top dose mostly 114 µM), inactives show at the top dose activity change, negative = inhibition, hits mostly inhibitors | 2.5% of 59,000 active;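 further: potency means the concentration at half of the fitted maximal effect; plate controls were DMSO vehicle for no effect and no enzyme for full effect; nearly all actives have a fitted effect of over 65% in size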
Target sequence (Q9BV86 whole entry, looked up): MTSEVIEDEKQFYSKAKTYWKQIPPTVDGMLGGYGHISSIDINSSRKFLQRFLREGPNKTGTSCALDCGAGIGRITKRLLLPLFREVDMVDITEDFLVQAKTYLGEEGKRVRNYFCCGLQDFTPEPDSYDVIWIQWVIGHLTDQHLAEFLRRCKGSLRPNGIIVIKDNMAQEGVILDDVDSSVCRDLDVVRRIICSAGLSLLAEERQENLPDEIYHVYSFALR
PTAP-TSG101 blk: blocks PTAP binding to human TSG101, validation; Q99816; 44,000 tested, under 10 active; Potency, µM (highest dose often 115 µM), usual class: inhibitors; Fluorescence polarization, FITC-PTAP peptide/Tsg101, 20 min; further: potency means the concentration at half of the fitted maximal effect; 0% is about no effect
Target sequence (Q99816 whole entry, looked up): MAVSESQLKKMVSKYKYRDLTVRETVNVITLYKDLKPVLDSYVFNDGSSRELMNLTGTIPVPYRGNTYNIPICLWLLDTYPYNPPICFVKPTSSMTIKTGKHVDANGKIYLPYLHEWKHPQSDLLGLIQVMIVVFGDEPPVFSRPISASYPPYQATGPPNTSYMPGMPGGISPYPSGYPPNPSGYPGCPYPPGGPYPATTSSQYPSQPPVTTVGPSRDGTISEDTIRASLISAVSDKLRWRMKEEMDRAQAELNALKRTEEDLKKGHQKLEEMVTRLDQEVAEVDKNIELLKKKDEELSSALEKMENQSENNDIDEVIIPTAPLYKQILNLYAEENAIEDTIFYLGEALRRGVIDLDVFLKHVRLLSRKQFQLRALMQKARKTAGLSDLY
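qHTS FP binding, 20 min r.t.: 10 uM Tsg101 domain + 50 nM FITC-PTAP peptide, pH 7.5 HEPES buffer with TCEP and EDTA.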
SKOV3 invasion: blocks SKOV3ip1 adhesion and invasion in omental model; SKOV3ip1-GFP adhesion/invasion on 3D omental model, fluorescence; Potency, µM (doses to about 45.8 µM), for the others: top-dose activity change, negative = inhibition, actives largely listed as inhibitors; 0.1% of 46,000 active; AID 1963576;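 further: potency means the concentration at half of the fitted maximal effect; plate controls were DMSO wells for no effect and tomatine positive control wells for full effect; nearly all actives have a fitted effect of over 65% in size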
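A 3D layer of primary human omental fibroblasts, mesothelial cells, fibronectin and collagen I, grown 48 hr, received SKOV3ip1-GFP cells in serum-free medium plus compounds at 0.36-46 umol/L. After 2 hr RT and 16 hr 37 C, fixed adherent GFP cells were counted; normalized to DMSO and tomatine.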
GALK inhibitor: GALK (human) enzyme inhibition; Potency, µM (highest dose often 57.5 µM), for inactives: top-dose activity, negative = inhibition, hits mostly inhibitors; P51570; 44,000 tested, under 10 active; recombinant GALK, Kinase-Glo ATP luminescence, 1 h;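 further: plate controls were full GALK reaction for no effect and reaction lacking GALK for full effect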
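Luminescent ATP-depletion readout (Kinase-Glo Plus, 10 min) after 1 h RT reaction of 5 nM GALK, 35 uM ATP, 100 uM galactose, pH 8.0 HEPES buffer. Decreased kinase activity scored as inhibition.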
* marks the source's active call; other numbers are inactive results; i = inactive; ? = inconclusive; . = not tested or not shown; ! = not confirmed by another sample; [ ] = another dose, or the depositor's remark. This is a sample that favours compounds with a hit; in the whole collection about 2.5% have one here. The call rests on the fitted dose curve; in most records, active means well fitted curve in the direction sought with a large enough effect; inconclusive means small, poorly fitted or top-dose-only effect, or another doubt; inactive means no such curve, though single readings can be large; an effect the other way counts as inactive or inconclusive.

SMILES	HTT promoter inh	HTT-AS promoter	NTMT1 inh	PTAP-TSG101 blk	SKOV3 invasion	GALK inhibitor
COc1cc(C(=O)NC2CCN(C)CC2)ccc1Nc1ncc2c(n1)N(C1CCCC1)CC(F)(F)C(=O)N2C	.	.	28µM*	.	.	.
CCOc1ccc(-c2nc(CSCC(=O)NCCc3ccccc3)c(C)o2)cc1	7.1µM*	-50%	-15%	i	-4%	-2%
CC(=O)O[C@@H]1[C@H](O[C@@H]2O[C@H](CO)[C@@H](O)[C@H](O)[C@H]2O)[C@@H](O[C@@H]2O[C@@H](C)[C@H](O)[C@@H](O[C@@H]3O[C@H](CO)[C@@H](O)[C@H](O)[C@H]3O)[C@H]2O)[C@H](OC(=O)C23CCC4(C)C(=CCC5C6(C)CC(O)C(O[C@@H]7O[C@H](C(=O)O)[C@@H](O)[C@H](O)[C@H]7O)C(C)(C(=O)O)C6CCC54C)C2CC(C)(C)CC3O)O[C@@H]1C (some centres not stated)	.	.	7%[6.45 µM]	.	.	.
COc1cc(O)c2c(c1)C1=CC(O)C(O)CC1(C)OC2=O (configuration not stated)	.	.	4%[57.5 µM]	.	.	.
COc1cc2nc(-c3cc(F)ccc3O)nc(N[C@@H]3CNC[C@H]3C(C)(C)O)c2cc1OC	.	.	28µM*	.	.	.
COc1cccc(Nc2nc(C#N)nc(NC3CCCC3)n2)c1	.	.	-12%[57.5 µM]	.	.	.
O=C(OCC#CCSc1nnc(-c2ccc3ccccc3c2)o1)c1cccc(F)c1	.	.	10%[57.5 µM]	.	.	.
CC1(C)CCCC2(C)C=C(C(=O)O)C(O)CC12 (configuration not stated)	.	.	0%[57.5 µM]	.	.	.
COc1ccc(N2CCN(C(=O)Nc3cccc(C(F)(F)F)c3)CC2)cc1	?	-22%	?	i	-1%	6%
CC(Oc1cc(-n2cnc3ccc(CN4CCN(C)CC4)cc32)sc1C(N)=O)c1ccccc1C(F)(F)F (configuration not stated)	.	.	-18%[57.5 µM]	.	.	.
COc1cc2c(NC3CCN(C)CC3)nc(N3CCCN(C)CC3)nc2cc1OCCCN(C)C	.	.	-18%	.	.	.
O=C(Nc1ccc(F)c(F)c1)c1cc(S(=O)(=O)NC2CCCCCC2)ccc1F	25µM*	-38%	1%	i	?	-6%
CCCC(=O)O[C@@H]1[C@@H]2[C@@H](OC(C)=O)[C@]3(C)C(=O)[C@H]4[C@@H](OC(C)=O)C(C)(C)C[C@H]4[C@]3(C)C(=O)[C@@]2(OC(C)=O)C[C@@H]1C	.	.	-3%[29.8 µM]	.	.	.
O=C(C[C@@H]1C/C=C\CCC(=O)O[C@H](c2ccccc2)CNC1=O)NCc1ccc(Cl)cc1	.	.	17%	.	.	.
CC[C@@H]1C(=O)N(C)c2cnc(Nc3ccc(C(=O)NC4CCN(C)CC4)cc3OC)nc2N1C1CCCC1	-11%	-26%	25µM*!	.	-17%	.
CC(C)c1ccccc1-c1nc(NCC2CCN(c3cccnc3)CC2)c2ccccc2n1	.	.	5%	.	.	.
Cc1[nH]nc2ccc(-c3cncc(OC[C@@H](N)Cc4ccccc4)c3)cc12	?	-43%	25µM*!	.	15%	.
COc1ccccc1NC(=O)CCCOc1cc(=O)n(C)c2ccccc12	37%	23%	-7%	i	-4%	9%
Cc1ccc(-c2cc(C(=O)Nc3ccccn3)c3ccccc3n2)cc1C	.	.	-8%	.	.	.
COc1cc(OC2CCN(C)CC2)ccc1Nc1ncc2c(n1)n(C1CCCC1)c(=O)n2C	-27%	-25%	-5%	.	18%	.
CCOc1ccccc1NC(=O)CCc1c(C)nc2cc(-c3ccccc3)nn2c1C	?	-66%	4%	i	25%	0%
COC(=O)c1ccnc(NCc2ccc(O)c3ncccc23)c1	.	.	25%	.	.	.
COc1ccc(Oc2cc(NCCC(F)(F)F)c3ncc(-c4ccc(C(=O)NC5CC5)c(C)c4)n3n2)c(F)c1F	.	.	11%	.	.	.
CCOc1ccccc1C1CC(=O)NC(C)=C1C(=O)OC1CCCCCC1 (configuration not stated)	32µM*	-45%	0%	i	-25%	1%
CN[C@@H](C)C(=O)N[C@H]1CCCC[C@H]2CC[C@@H](C(=O)N[C@@H](c3ccccc3)c3cn(CCCCc4ccc(CCCCn5cc([C@@H](NC(=O)[C@@H]6CC[C@@H]7CCCC[C@H](NC(=O)[C@H](C)NC)C(=O)N76)c6ccccc6)nn5)cc4)nn3)N2C1=O	8%	-2%	28µM*!	.	14%	.
SMILES	HTT promoter inh	HTT-AS promoter	NTMT1 inh	PTAP-TSG101 blk	SKOV3 invasion	GALK inhibitor
NC1CCCCN(c2c(F)cc3c(=O)c(C(=O)O)cn(C4CC4)c3c2Cl)C1 (configuration not stated)	.	.	4%[29.8 µM]	.	.	.
COc1ccc2oc(NC3=NC(c4[nH]ncc4Cl)C4=C(CCCC4=O)N3)nc2c1 (configuration not stated)	.	.	-8%	.	.	.
CCC(=O)N1c2ccc(S(=O)(=O)N3CCN(c4ccccc4Cl)CC3)cc2CC1C (configuration not stated)	?	-41%	89µM*	i	i	-1%
CCOC(=O)c1ccc(N2C(=O)c3[nH]nc(-c4ccccc4)c3C2c2cccs2)cc1 (configuration not stated)	16µM*	-63%	-5%	i	i	0%
Cc1cccc(N2CCN(c3ncnc4c3nc3n4CCCCC3)CC2C)c1 (configuration not stated)	5µM*	-93%	-4%	i	?	1%
COc1ccc(N2CCN(C(=O)C3CCN(Cc4nc(-c5ccc(Cl)cc5)oc4C)CC3)CC2)cc1	-28%	-22%	89µM*	i	25%	-17%
FC(F)(F)c1ccccc1-c1nc(NCc2ccc(-c3cccnc3)cc2)c2sccc2n1	.	.	9%[57.5 µM]	.	.	.
O=C(O)C1(C(=O)O)CCC1.[NH2-].[NH2-].[Pt+2]	0%	-5%	18µM*	.	.	.
CC(Nc1nc(-c2ccccc2C(F)(F)F)nc2ccccc12)c1ccc(-c2cccc(C(F)(F)F)c2)cc1 (configuration not stated)	.	.	14%	.	.	.
CC(C)c1ccc(NC(=O)c2ccc3c(c2)CCCN3S(C)(=O)=O)cc1	10µM*	-31%	8%	i	-6%	1%
Clc1cccc(N2CCN(c3ncnc4c3nc3n4CCCC3)CC2)c1	-28%	?	50µM*	i	i	8%
CC(C)(C)c1ccc(S(=O)(=O)c2cnc(SCC(=O)Nc3ccc(F)c(Cl)c3)[nH]c2=O)cc1	4%	-10%	25µM*	i	-8%	20µM*
